# aSyn yeast inh – qHTS of alpha-syn Inhibitors | 0.14% of 370,000 active | Potency, µM (top dose mostly 46.1 µM), for the others: at the top dose growth rescue (activation), most hits filed as activators | Yeast expressing alpha-synuclein, growth rescue, BacTiter-Glo, 24 h; note: potency is the fitted concentration of half-maximal effect; % of control where 0% means no effect; nearly all actives have a fitted effect of over 65% in size
#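 Galactose-induced alpha-syn yeast (OD600=0.02, raffinose-pregrown) + pinned cpd, 24 hr, 30 deg C; growth by BacTiter-Glo luminescence. Growth restoration scores as activation.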
# Anesthetic bind – qHTS Assay for Identification of Novel General Anesthetics; Ferritin light chain (Equus caballus), P02791; apoferritin/1-aminoanthracene competitive binding, fluorescence; Potency, µM (doses to about 77.5 µM), for inactives: at the top dose activity change, negative = displacement, hits mostly inhibitors; 0.074% of 350,000 active; AID 485281, 2010; note: potency is the fitted concentration of half-maximal effect; % is set by controls: 0 for no effect and ±100 for the full control effect; nearly all actives have a fitted effect of over 20% in size
# Target sequence (P02791 2-175 limits assumed): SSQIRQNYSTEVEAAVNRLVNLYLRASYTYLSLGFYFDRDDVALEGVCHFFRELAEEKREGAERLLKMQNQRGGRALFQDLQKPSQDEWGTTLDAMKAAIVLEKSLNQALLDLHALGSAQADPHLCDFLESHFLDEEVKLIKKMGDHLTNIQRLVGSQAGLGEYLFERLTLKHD
#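 Horse-spleen apoferritin (10 uM) in 50% saturated 1-aminoanthracene in PBS was incubated 10 min at room temperature with compound. Fluorescence (ex 380, em 535 nm) was normalized to free and bound 1-AMA, with concentration-response fitted by a four-parameter Hill equation.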
# Mito fusion yeast – qHTS Assay for Small Molecule Inhibitors of Mitochondrial Division or Activators of Mitochondrial Fusion | S. cerevisiae fusion-defective mutant growth rescue, CellTiterGlo 48 h | Potency, µM (titrated, usually from 46.1 µM), for inactives: at the highest dose growth rescue (activation), hits mostly activators | 0.23% of 320,000 active | AID 485298, 2010; note: potency is the fitted concentration of half-maximal effect; % of control where 0% means no effect; nearly all actives have a fitted effect of over 45% in size
#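 Luminescent cell viability in 1536-well qHTS format served as the measure of rescued growth in ts fusion-mutant S. cerevisiae cultured on non-fermentable YPEG for 48 hours at 37C.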
# CCT modulator – High-Throughput Screening for Modulators of Cytosolic Chaperonin Activity; purified chaperonin ATPase assay, HTRF ADP detection, 30 min; activity change, % (no concentration beside the values), hits read low; 0.3% of 360,000 active; AID 651819, 2012; in the data active = activity change below about -30%; note: % is set by controls: 0 for no effect and ±100 for the full control effect
#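 TRiC at 40 or 20 nM final (batch-dependent) in 30 mM Tris pH 7.4, 100 mM KCl, 5 mM MgCl2, 1 mM DTT, with compound at single 76 uM and 10 uM ATP, 30 min at 37 deg C. ADP detected by HTRF Transcreener, 665/615 ratio.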
# TDP43 rescue – qHTS of TDP-43 Inhibitors; AID 652104, 2013; 1.8% of 410,000 active; Potency, µM (doses to about 46.1 µM), for inactives: at the top dose growth rescue (activation), usual class: activators; TDP-43 expressing yeast growth rescue, BacTiter-Glo, 24 h; note: potency is the fitted concentration of half-maximal effect; % of control where 0% means no effect; nearly all actives have a fitted effect of over 50% in size
#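 Cell-based yeast growth screen: TDP-43 expression induced in galactose, inoculum OD600=0.02 after raffinose pregrowth to mid-log. Read-out BacTiter-Glo luminescence at 24 hr, 30 deg C; inhibition of toxicity seen as signal increase.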
# Akt phos inh – HTS Assay for Inhibitors of Akt Phophorylation: Primary Screen; Neuro2A IGF-stimulated pAkt S473 HTRF, 20 min; stronger effect = lower value; activity change, % for hits at 50 µM; 0.32% of 360,000 active; AID 651550, 2012; in the data active = activity change below about -80%; inconclusive = mostly about -51% to -80%; note: % is set by controls: 0 for no effect and ±100 for the full control effect
#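 Neuro2A cells in DMEM with 0.5% FBS, overnight at 37 deg C, given compound at single 50 µM final, then IGF (6 nM final) for 20 min at 37 deg C. Lysed; phospho-Akt Ser473 by HTRF after 24 h, 665/615 ratio.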
# Numbers without * were called inactive; i = inactive; ? = inconclusive; · = not tested or not shown; [ ] = dose if it differs, or a comment. Shown are actives, neighbours in structure and some others; about 2.5% of the full set was active somewhere. Unless noted, calls come from the whole dose curve; as a rule, active = well fitted curve in the direction sought with a large enough effect; inconclusive = small, poorly fitted or top-dose-only effect, or another doubt; inactive = no such curve, though single readings can be large; an effect the other way counts as inactive or inconclusive.
SMILES,aSyn yeast inh,Anesthetic bind,Mito fusion yeast,CCT modulator,TDP43 rescue,Akt phos inh
O=S(=O)(/C=C/c1ccccc1)n1cnc2ccccc21,3%,-13%,-1%,0,?,-118%*
COc1ccc(NC(=O)N2c3ccccc3CC2C)cc1OC (centres undefined),·,-17%,-2%,-1,13µM*,·
Cc1cccn2c(=O)c(C=O)c(N3CCCCC3)nc12,8%,-19%,5%,1,-2%,i
CC1=Nc2cc(C(=O)O)ccc2Sc2ccc(Br)cc21,-8%,-4%,14%,1,35µM*,i
O=C(Nc1nnc2n1CCS2)c1ccco1,-9%,-3%,-3%,-73*,-13%,i
Nc1cc(Cl)ccc1CN1C(=O)c2ccccc2C1=O,-19%,·,·,-1,19%,i
O=c1[nH]cc(CCc2ccccc2)c2ncncc12,-3%,·,·,·,·,·
CCC(Oc1ccccc1F)C(=O)Nc1c(C(=O)c2ccccc2)oc2ccccc12 (centres undefined),·,-13%,·,·,0%,·
Cc1cccc(CNC(=O)C2CCN(c3nc4ccc(Cl)cc4[nH]3)CC2)c1,·,-6%,·,·,17%,·
COC(=O)c1ccc2nc(C)cc(Nc3cccc(Cl)c3C)c2c1,0%,42%,·,·,-9%,·
CN1CCc2c(sc3c2C(=O)NC(c2ccco2)N3)C1 (centres undefined),1%,-2%,-1%,-1,26%,i
Cc1ccc(NC(=O)C2COc3ccccc3O2)cc1 (centres undefined),-3%,?,3%,0,5%,i
CCOc1ccccc1Nc1nc(-c2cccnc2)cs1,-12%,?,0%,-11,11µM*,i
O=S(=O)(Nc1ccccc1Br)c1cccc2cccnc12,11%,·,·,1,16%,i
Nc1c(Br)cc(Br)c2cccnc12,8%,·,·,·,·,·
CCCCc1nc(NCCNC(=O)c2ccccc2)c(C#N)c2c1CSC(C)(C)C2,-7%,2%,-13%,0,22µM*,i
CC(C)(C)c1ccc(Nc2n[nH]c3ccccc23)cc1,6%,·,·,0,35µM*,i
Cc1nc(SCC(=O)Nc2ccccc2)c2oc3ccccc3c2n1,6%,-7%,-3%,-8,14%,-115%*
CCN=C1S/C(=C\c2cc(OCC)c(O)cc2Br)C(=O)N1CC,0%,7%,7.1µM*,2,0%,i
CCOC(=O)c1cccc(C2=CC(=O)C[C@H](c3ccc(OC)c(OC)c3)C2)c1,1%,·,5%,1,22µM*,i
Cn1c(-c2ccccc2)c(CCO)c2ccccc21,22%,-4%,23%,-2,?,i
CN1CCN(S(=O)(=O)c2ccc(Sc3nnnn3-c3ccccc3)c([N+](=O)[O-])c2)CC1,2%,-14%,-4%,0,2%,i
O=C(CSc1nnc(-c2ccc(F)cc2)o1)Nc1ccccc1N1CCOCC1,?,·,·,-2,22µM*,i
O=c1c(S(=O)(=O)c2ccccc2)cn(Cc2cccc(F)c2)c2cc(N3CCOCC3)c(F)cc12,·,-4%,·,·,25%,·
O=C1CC(c2c[nH]c3ccccc23)C(=O)N1c1ccccc1 (centres undefined),9%,?,5%,0,0%,i
SMILES,aSyn yeast inh,Anesthetic bind,Mito fusion yeast,CCT modulator,TDP43 rescue,Akt phos inh
CC(=O)Nc1nc(C)c(C(C)=O)s1,0%,0%,-1%,1,2%,-106%*
Cc1[nH]n2c(=O)c3c(nc2c1-c1cccc2ccccc12)CCC3,-5%,-12%,0%,-1,4%,-114%*
CCN(CC(=O)Nc1ccc2c(c1)OCCO2)C(=O)/C=C/c1cccc(Br)c1,15%,·,30%,2,13µM*,i
CCOC(=O)c1cc(OCc2csc(-c3ccccc3)n2)cc(C(=O)OCC)c1,11%,·,·,·,·,·
COc1cccc(C(=O)CC2(O)C(=O)N(Cc3ccccc3)c3ccccc32)c1 (centres undefined),·,?,·,·,26%,·
CCOc1ccc(CNC(=O)c2ccc(Sc3ccc(C)cc3)c(NC(C)=O)c2)cc1OC,5%,2%,-6%,0,?,i
N#CC(=C(\N)Sc1ccccc1N)/C(C#N)=C(/N)Sc1ccccc1N,-77%,·,18µM*,·,·,·
CC1=Nc2cc(C(=O)NC3CCCC3)ccc2Sc2ccc(Br)cc21,·,4%,·,·,4%,·
CCCC(=O)N(c1ccc2oc3c(c2c1)CCCC3)S(=O)(=O)c1cc(C)ccc1C,0%,4%,·,·,21%,·
CC(C)C(=O)OCc1cc(=O)n2nc(C3CC3)sc2n1,·,-8%,·,·,-23%,·
CCOC(=O)c1cnc2c(ccc3ccccc32)c1Nc1ccc(C(C)=O)cc1,·,-7%,·,·,24%,·
COc1ccc(/C=N/NC(=O)c2ccn[nH]2)cc1COc1ccc(Cl)cc1,12%,-23%,0%,0,18µM*,i
COc1ccccc1OCC(=O)Sc1ccc(C)cc1,25%,?,4%,-4,?,i
Cc1ccc(-c2c(C(=O)N(C)Cc3ccccc3)oc(=O)c3ccccc23)cc1,0%,-16%,16µM*,2,13µM*,i
Cc1ccc(CN2C(=O)c3ccccc3S(=O)(=O)c3ccc(C(=O)OCC4CCCO4)cc32)cc1 (centres undefined),·,-7%,·,·,16%,·
CCOC(=O)CCN1C(=O)[C@H]2[C@H]3[C@H](O)[C@H](O)C/C(=N/NC(=O)OCC)[C@H]3CC[C@@H]2C1=O,·,9%[15.3 µM],·,·,·,·
CC(C)(C)c1ccc(NC(=O)COc2ccc(-n3ccnc3)cc2)cc1,-5%,28µM*,8%,-1,-3%,i
O=C(CCC(=O)N(CC(=O)NC1CCCCC1)c1ccc2c(c1)OCCO2)Nc1ccccn1,·,-10%,22µM*,·,·,·
COc1cc(C2C(=O)N(C3CCCCCC3)CC(=O)N2CCC2=CCCCC2)ccc1OC(C)C (centres undefined),·,-7%,·,·,-12%,·
COC(=O)CN1CC(=O)c2ccccc2S1(=O)=O,·,6%,·,·,·,·
O=C(C1CCCN(S(=O)(=O)c2cccc3nonc23)C1)N1CCN(c2ccccc2Cl)CC1 (centres undefined),25%,-12%,?,2,35µM*,i
O=C(Nc1cccc(F)c1)N1CCc2nc(NCc3cccc(Oc4ccccc4)c3)ncc2C1,7%,·,·,-2,16µM*,i
CCOCCc1nnc(NC(=O)C(=O)c2cc(C)n(-c3cccc(C)c3)c2C)s1,·,-9%,·,·,35µM*,·
CCOC(=O)C1CCN(C(=O)COC(=O)COc2ccc(Cl)cc2)CC1,-1%,-4%,3%,-30*,-21%,i
O=C(c1cc2ccccc2oc1=O)N(Cc1ccccc1)Cc1ccc2c(c1)OCO2,11%,5%,?,-17,5%,-124%*
Cc1cc(=O)n2nc(N3CCC(C(=O)Nc4ccc(Br)c(C)c4)CC3)sc2n1,·,-7%,·,·,15%,·

# Compound activity deposited in PubChem BioAssay by National Center for Advancing Translational Sciences (NCATS).
